Out of some 310,000 compounds screened, about 14,000 (4.5%) showed an effect of 50% or more. Effects have a minus sign here. The sample as a whole holds a higher share of strong results than the screen did.
biological target: human ether-à-go-go-related gene (hERG) potassium channel (human, UniProt Q12809); test: primary screen, population patch clamp on CHO cells stably expressing hERG; higher = less effect of the substance
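Also: peak tail current of the secondary pulse compared with the same well before compound.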

Sequence of human ether-à-go-go-related gene (hERG) potassium channel (Q12809 whole entry, looked up): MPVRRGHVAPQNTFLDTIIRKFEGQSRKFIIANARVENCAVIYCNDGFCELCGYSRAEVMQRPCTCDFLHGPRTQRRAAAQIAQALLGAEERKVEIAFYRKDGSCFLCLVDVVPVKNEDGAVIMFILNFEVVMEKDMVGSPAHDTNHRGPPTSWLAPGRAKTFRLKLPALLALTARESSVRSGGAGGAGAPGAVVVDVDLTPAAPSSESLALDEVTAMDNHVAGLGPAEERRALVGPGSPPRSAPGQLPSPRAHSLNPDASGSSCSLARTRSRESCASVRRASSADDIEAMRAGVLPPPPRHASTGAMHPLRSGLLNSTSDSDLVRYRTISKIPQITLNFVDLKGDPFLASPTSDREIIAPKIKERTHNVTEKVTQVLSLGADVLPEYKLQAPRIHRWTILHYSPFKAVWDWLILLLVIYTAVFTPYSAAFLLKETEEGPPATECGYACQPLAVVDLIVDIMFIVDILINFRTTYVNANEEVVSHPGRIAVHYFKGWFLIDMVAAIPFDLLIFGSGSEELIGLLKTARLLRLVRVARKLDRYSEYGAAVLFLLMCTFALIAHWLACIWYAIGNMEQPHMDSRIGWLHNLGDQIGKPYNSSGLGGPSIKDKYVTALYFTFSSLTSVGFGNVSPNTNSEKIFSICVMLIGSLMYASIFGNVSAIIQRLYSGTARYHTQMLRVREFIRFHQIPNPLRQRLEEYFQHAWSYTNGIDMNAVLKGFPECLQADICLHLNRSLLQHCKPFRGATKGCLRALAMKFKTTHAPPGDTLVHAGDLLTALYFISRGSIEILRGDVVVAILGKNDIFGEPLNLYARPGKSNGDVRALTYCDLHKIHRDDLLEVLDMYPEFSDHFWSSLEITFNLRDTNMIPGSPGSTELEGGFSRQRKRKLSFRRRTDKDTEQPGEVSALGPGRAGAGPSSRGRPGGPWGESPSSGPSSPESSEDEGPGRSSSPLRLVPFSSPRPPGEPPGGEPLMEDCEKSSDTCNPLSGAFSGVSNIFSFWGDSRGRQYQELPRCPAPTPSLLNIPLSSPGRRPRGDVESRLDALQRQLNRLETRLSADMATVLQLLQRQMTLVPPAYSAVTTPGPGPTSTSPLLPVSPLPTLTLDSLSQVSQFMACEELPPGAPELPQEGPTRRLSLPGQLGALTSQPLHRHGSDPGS

Compound	hERG current change (%, negative = inhibition) at 10uM [%]
Cc1cc(C)c(NC(=O)CSc2nnc(-c3ccco3)n2N)c(C)c1	-14.9
Cc1c(NC(=O)CSc2nccn2C)c(=O)n(-c2ccccc2)n1C	10.9
CN1CCN(CC(=O)Nc2cccc([N+](=O)[O-])c2)CC1	3.24
CC(=O)NCC(=O)N1CCCC(C(=O)c2ccc(Oc3ccccc3)cc2)C1 (stereo not shown)	-23.2
CCCCCN(C(=O)CCC(=O)OCc1ccc(Cl)cc1Cl)c1c(N)n(CCCC)c(=O)[nH]c1=O	-50.1
COc1ccc(Br)cc1CN1CCN(Cc2c[nH]c3ccccc23)CC1.O=C(O)C(=O)O	-29.2
COc1cc2c(cc1OC)[C@@]13CCN4CC5=CCO[C@H]6CC(=O)N2[C@H]1[C@H]6[C@H]5C[C@H]43	-8.03
Cc1ccccc1-c1nc(CN2CCC(C(=O)NC3CC3)CC2)c(C)o1	-33
CCC(=O)OCc1cc2cccc(C)c2[nH]c1=O	-1.03
Cc1ccc(CN2CCN(CC(=O)NCCCN3CCN(c4ccc(F)cc4)CC3)C2=O)cc1	-66
CC(C)(C)NCC(O)CON=C1c2ccccc2-c2ccccc21 (stereo not shown)	-28.5
O=C(C1CCOCC1)N1CCC(CO)(CCc2ccccc2)CC1	5.29
O=S(=O)(c1cccc(F)c1)N1CCC(CO)(Cc2cccc(F)c2)CC1	-18.2
COc1cc(Cl)c(C)cc1NC(=O)CSc1nnc(-c2ccco2)n1CC(C)C	-62.1
CC12CCC(C(=O)N(CCCCN3CCN(Cc4ccccc4)CC3)C1=O)C2(C)C.Cl (stereo not shown)	-45.2
COc1cc(OC)c(C2=NOC(C(=O)O)C2)cc1Cl (stereo not shown)	5.14
C/C=C/c1ccc(OCC(=O)O)c(OC)c1	12.4
CCOc1ccccc1OCCNC1CCCC1	8.26
COc1ccc2oc(C(=O)OC(C)C(=O)N3CCC(C)CC3)c(C)c2c1 (stereo not shown)	-5.44
O=C(CN1C(=O)S/C(=C\c2ccc(F)cc2)C1=O)NCCCn1ccnc1	-58.9
COc1ccc(C(C(=O)NC(C)(C)C)N(Cc2cccnc2)C(=O)CCC(=O)Nc2cc(C)on2)cc1 (stereo not shown)	10.9
NS(=O)(=O)c1ccc(NCc2ccccc2OCc2ccc(F)cc2)cc1	-17
O=C(NC1CCS(=O)(=O)C1)c1ccc(-c2ccc(Br)cc2)o1 (stereo not shown)	-20.9

Compound	hERG current change (%, negative = inhibition) at 10uM [%]
CCn1c2ccccc2c2nnc(SCCN3CCCCC3)nc21	-39.1
COc1ccc(Cn2c(-c3ccco3)nc3c(c(=O)c4ccccc4n3C)c2=O)cc1	-35.3
CCOC(=O)N1CCC(NC(=O)CCC(=O)N2CCOc3ccccc32)CC1	8.3
Cc1ccc(Cn2nnc3c(=O)[nH]c(C4CCCN(S(=O)(=O)c5ccccc5F)C4)nc32)cc1 (stereo not shown)	12.2
COc1cc(NC(=O)c2cccnc2SC)cc(OC)c1	10.2
Cc1ccc(C(=O)OCC(=O)Nc2cccc(S(=O)(=O)N3CCCCC3)c2)o1	6.02
CCOC(=O)N1CCC(N2Cc3cccc(C(=O)NCc4ccccc4OC)c3C2=O)CC1	-71.2
COc1ccc(N2CCN(c3nc4c(c(=O)[nH]c(=O)n4C)n3Cc3cccc(C)c3)CC2)cc1	-14.2
CCn1c(SCC(=O)Nc2cc(C)c(Cl)cc2OC)nnc1-c1ccco1	-4.93
NC(N)=Nc1nc(-c2ccccc2)c2ccccc2n1	-40.1
CCOC(=O)c1c(-c2ccccc2)oc2ccc(OC)cc12	1.46
CC(=O)c1ccc(NC(=O)C(=O)c2cn(CC(=O)N3CCCCC3)c3ccccc23)cc1	6.65
COc1ccc(C(=O)Nc2ccccc2N2CCN(C(=O)C(C)C)CC2)cc1Cl	-30.9
Fc1cccc2sc(Nc3nnc(-c4ccccc4)o3)nc12	20.5
C/C(=C\c1ccccc1)CN1CCN(c2ccccc2F)CC1	5.01
COc1ccc(S(=O)(=O)N2CCOC2CNC(=O)C(=O)NCCCN2CCOCC2)cc1OC (stereo not shown)	8.41
CCN(CC)C(=O)Oc1nnc(SC(C)C)n1-c1ccc(Cl)cc1	-4.75
CCOC(=O)C1(CC2CC2)CCN(Cc2cn(C)c3ccccc23)CC1	-31
CCCCN(C)C(=O)c1nc2ccccn2c1CN1CCSCC1	6.32
Cc1ccc(S(=O)(=O)NC(C)(C)CSc2ncccn2)cc1	-4.42
COc1ccc(CC2(CO)CCN(Cc3ccc(OC(F)(F)F)cc3)CC2)cc1	-75.1
O=C(c1ccco1)N1CCN(C(=O)C2CC(=O)N(c3ccccc3)C2)CC1 (stereo not shown)	-41.3
CSc1ccc(-c2sc(Nc3ccccc3)n[n+]2-c2ccccc2)cc1.[Cl-]	-46.2

Compound	hERG current change (%, negative = inhibition) at 10uM [%]
O=C(c1cccnc1)N1CCN(c2ccccc2Cl)CC1	-18.5
CCN(CC)CCNC(=O)c1c(O)c2ccccc2n(Cc2ccccc2)c1=O.Cl	-63
CCO[C@H]1OC(C(=O)O)=C[C@@H](C(C)(C)C)[C@@H]1CCCO	7.12
Cc1cc(NC(=O)c2ccc(S(=O)(=O)N(C)CC3CCCO3)cc2)no1 (stereo not shown)	2.09
COc1ccc(CCN(Cc2cc3ccc(C)cc3[nH]c2=O)C(C)=O)cc1OC	-65.1
Cc1ccc(C)c(CN2CCC(CNC(=O)Nc3ccc(C)c(C)c3)CC2)c1	-74.3
Cn1c(=O)oc2cc(S(=O)(=O)N3CCC(C(=O)NCc4ccc(F)cc4)CC3)ccc21	-8.93
O=C(NN1CCOCC1)c1sc2cccc(F)c2c1Cl	9.93
COC(=O)CCC(=O)c1oc2ccc(OC)cc2c1N	4.41
COc1ccc(OC)c(N(CC(=O)Nc2cccnc2)S(=O)(=O)c2ccc(OC)c(OC)c2)c1	-17.9
Cc1nc(N2CCC(C(N)=O)CC2)c2nnn(Cc3ccccc3)c2n1	16.3
CCc1ccc(S(=O)(=O)NC2CC(C)(C)NC(C)(C)C2)cc1	5.09
CC(=O)N(CCc1ccccc1C)Cc1cc2ccc(C)cc2[nH]c1=O	-18.3
COc1ccc(-c2cc(CNS(=O)(=O)c3cc(OC)ccc3OC)on2)cc1	6.1
Cc1ccc2nc(NC(=O)CSc3nc(=O)n(CCN(C)C)c4c3CCCC4)sc2c1	-50.2
N#Cc1cccc(C(c2nnnn2C2CCCC2)N2CCC(Cc3ccccc3)CC2)c1 (stereo not shown)	8.5
CCOc1ccc2nc(NC3=NC(C)(C)C=C(C)N3)nc(C)c2c1	-47.8
COc1cc(N2Cc3ccccc3C2)ccc1C=O	-3.61
Cc1cc(-c2ccc(C)c(S(=O)(=O)NCc3ccc(Br)cc3)c2)on1	-31
CC(C)CCN1CCN(Cc2ccsc2)CC1CCO (stereo not shown)	-6.33
Cc1ncc(CN2CCCC(C(=O)Nc3ccc(-c4cccc(F)c4)cc3)C2)cn1 (stereo not shown)	-73.2
C=CCn1c(-c2cccs2)nc2ccccc21	3.12
Cc1ccc(CSCC(Nc2ccc(C(=O)O)cc2[N+](=O)[O-])C(=O)O)cc1 (stereo not shown)	6.66

Compound	hERG current change (%, negative = inhibition) at 10uM [%]
CCC(c1nnnn1Cc1ccc(F)cc1)N1CCN(C)CC1 (stereo not shown)	-1.38
CCN(CC)CCCNc1oc(/C=C/c2ccccc2)nc1C#N	-71
N#Cc1cccc(CN2CCC(=O)N([C@H](CO)c3ccccc3)CC2)c1	-4.9
COc1ccc(OCc2cccc(C(=O)NN)c2)cc1	2.35
CC(=O)N1CCN(c2ccc([N+](=O)[O-])cc2)CC1	-55.9
COc1ccc(OCCn2ccnc2)cc1	12.4
Cc1nc2ccccc2c(=O)n1Cc1ccc([N+](=O)[O-])cc1	-74.4
CC(=O)N1CCN(c2ccc(NC(=O)c3cccc([N+](=O)[O-])c3)cc2)CC1	-3.59
CCOC(=O)N1CCC(NC(=O)c2cccc3c2C(=O)N(CCOC)C3)CC1	-1.34
COc1ccc(CN2CC=C(c3ccc(F)cc3)CC2)cc1Br	-11.7
COc1cc(C)c(Cl)c(C)c1S(=O)(=O)NC1CC(C)(C)NC(C)(C)C1	7.91
COc1ccc(NC(=O)Cn2nnc(-c3ccccc3NC(=O)c3ccco3)n2)cc1	-12.8
COc1ccc(-n2c(SCc3ccc([N+](=O)[O-])cc3)nnc2-c2ccccc2)cc1	-24.4
COc1cc(C(CC(=O)Nc2ccc(C)cn2)N2Cc3ccccc3C2=O)cc(OC)c1OC (stereo not shown)	-1.38
COc1ccc(CCN(C)Cc2cccc3ccccc23)cc1OC	-73.8
CC(=O)c1cccc(NC(=O)CSc2nc(=O)n(CCCN3CCOCC3)c3c2CCC3)c1	-29.1
Cc1cc(N/N=C/c2ccccc2)nc(N)n1	-14.5
CCN(CC)CCNC(=S)Nc1ccc2nc(N3CCN(C)CC3)cc(C)c2c1	-1.04
CCOC(=O)C1(CCOc2ccccc2)CCN(Cc2cccc3c2OCO3)CC1	-64.6
Cc1ccc(Cn2c(=N)c(S(=O)(=O)c3ccc(C)cc3)cc3c(=O)n4ccccc4nc32)cc1	17.7
O=C(COC(=O)c1cccs1)Nc1cc(S(=O)(=O)N2CCOCC2)ccc1Cl	-35.5
O=C(Nc1ccc(Cl)cc1)c1ccc(Br)cc1F	14.4
